# Among all 21,000 compounds or so, fewer than 10 showed an effect of 50% or more. A selection follows. Measured potencies and affinities stand elsewhere.
# Tested on: Acinetobacter baumannii
# Conditions: Concentration 32 ug.mL-1; ASSAY_TEST Inhibition of Bacterial Growth; detection method Absorption (OD600); MEDIA CAMHB; plate type 384well; NBS; CORNING #3640; time 18 hr
row,SMILES,Inhibition [%]
1,C#CCN(C)c1nc(NCCC2CCN(Cc3ccccc3)CC2)c(C#N)cc1C#N.Cl,-7.83
2,CCOC(=O)C1=C(C)Oc2nc3c(c(N)c2C1c1nccn1C)CCC3 (stereo not given),0.84
3,Nc1nc(N)c(C=O)c(-c2ccccc2)c1C=O,5.37
4,Cn1ccnc1C1C2=C(CC(C)(C)CC2=O)Oc2nc3c(c(N)c21)CCCC3 (stereo not given),-5.19
5,N#CC1=C(Cl)Oc2c(ccc3ccccc23)C1c1ccc([N+](=O)[O-])cc1 (stereo not given),-15.4
